Among the data in PubChem BioAssay AID1845226 (National Center for Advancing Translational Sciences (NCATS), 2023) are outcome values, retold here.

Inconclusive results are not listed. Active and inactive are the calls of the source. The call rests on the fitted dose curve; in most records, active means well fitted inhibition curve with a large enough effect; inconclusive means small, poorly fitted or top-dose-only effect; inactive means no such curve, though single readings can be large or run the other way.

The nature of this experiment: Confirmatory fluorescence-based thiol-reactive (MSTI) qHTS assay for identification of artifact compounds. To be noted: MSTI thiol-reactivity probe, 1 h; series mostly up to 39.2 µM. From the text:
PI: Alexander Tropsha Ph.D. UNC Eshelman School of Pharmacy University of North Carolina, Chapel Hill, North Carolina Hits from high-throughput screening (HTS) of chemical libraries are often false positives due to their interference with the assay detection technology. In response to this problem, we generated the largest publicly available library of chemical liabilities and developed a free webtool to predict HTS artifacts, both of which are described herein. More specifically, we generated, curated, and integrated HTS datasets for thiol reactivity, redox activity, and luciferase (firefly and nano) activity. Using these curated datasets, we developed and validated several Quantitative Structure-Interference Relationship (QSIR) models to predict nuisance behavior. […] These models were employed for virtual profiling of the National Center for Advancing Translational Science's (NCATS) in-house library, and 256 compounds for each assay were selected for the experimental validation of nuisance behavior. The BA for these external predictions ranged from 58 to 78% for compounds within the applicability domains of the models. […] The models developed in this study, along with aggregation models previously developed by our group (SCAM Detective) were implemented in "Liability Predictor," an online tool which may be used as part of chemical library design or for triaging HTS hits. Both the models and the curated datasets are publicly available at https://liability.mml.unc.edu/.
PROTOCOL TABLE SEQUENCE No. (e.g., 1, 2, 3, etc.); PARAMETER (e.g., Cells, Incubation, Reagent, etc.); VALUE; DESCRIPTION. 1; Reagent; 4 uL; […]. 2; Compounds and control; 16 nL; Kalypsis pin tool (Wako USA) equipped with a 1536-well pin head. 3; Incubation; 1 hour. 4; Detection; Fluorescence, ViewLux microplate reader, 525 nm excitation, 598 nm emission. NOTES (numbers refer to Sequence numbers above) 1. Assays determining (E)-2-(4-mercaptostyryl)-1,3,3-trimethyl-3H-indol-1-ium (MSTI) reactivity were performed as previously described in the literature with modifications for the quick identification of compounds reacting with thiol. In brief, 4 uL of MSTI or positive control Acetyl-MSTI (final concentrations of 4 uM and 4 uM, respectively) in assay buffer (2% DMSO in 1X PBS pH 7.4) was dispensed into all wells of a 1536-well assay plate (solid-bottom black plate; Greiner Bio One, Monroe, NC). 2. A Wako Pin-tool (Wako Automation, Richmond, VA) was used to transfer 16 nL of compounds (consisting of 7-plates in qHTS format, final concentration range 18.3 nM to 114 uM) or control MLS001163887 (final concentration range 1.22 nM to 40 uM). 3. Plates were centrifuged (121xg, 15 seconds) and incubated for 1 hour at room temperature protected from light. 4. Samples were read for fluorescence (Ex/Em = 525(20)/598(25) nm) on a ViewLux CCD imager (PerkinElmer). Data were normalized to Acetyl-MSTI (0% activity) and MSTI (100% activity) and the resulting percent inhibition data were fitted to a 4-parameter Hill equation using NCATS in-house software.
(In qHTS, concentration-response curves come from the screen itself.)
For the compound `COc1ccc2c3c1O[C@H]1[C@@H](O)C=C[C@H]4[C@@H](C2)NCC[C@@]341`, the call was inactive. In the case of `CC1CCCC(O)CCCCCc2cc(O)cc(O)c2C(=O)O1` (configuration not stated) it was “inactive”. To `CC[C@H]1[C@@H]2C[C@H]3[C@@H]4N(C)c5ccccc5[C@]45C[C@@H](C2[C@H]5O)N3[C@@H]1O` (some centres not stated) belongs “inactive”.

`O=c1ccc2cc(O[C@@H]3O[C@H](CO)[C@H](O)[C@H](O)[C@H]3O)c(O)cc2o1`: the result was inactive. In the case of `c1ccc2sc(SNC3CCCCC3)nc2c1` it was “inactive”; in that of `COc1ccc2[nH]cc(CCNCc3ccc(Br)cc3)c2c1`, “inactive”. For `C[C@H]1CCCC(=O)CCC/C=C/c2cc(O)cc(O)c2C(=O)O1`, the call was inactive.
